# Data taken from PubChem BioAssay (NCI).
# This is part of a sample that, as a whole, favours compounds with a hit. Of some 83,000 tested, about 20% had one in any assay.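 Cell lines were cultured in 96-well plates, exposed to a single compound concentration, and assessed for percent growth 48 hours later.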 A number with no mark means an inactive call. Activity calls are given as the source filed them. How the source made its calls: active means growth percent below 10; inactive means the rest.
# Experiments:
# Assay in all cases: NCI-60 one-dose screen, 48 h (100 = growth as untreated, 0 = no growth, -100 = all killed)
# Details in all cases: 10 µM unless noted
# NCI-H23 lung = test system: NCI-H23 lung
# NCI-H226 lung = test system: NCI-H226 lung
# NCI-H322M lung = test system: NCI-H322M lung
# HOP-62 NSCLC = test system: HOP-62 NSCLC
# NCI-H460 lung = test system: NCI-H460 lung
# HOP-92 NSCLC = test system: HOP-92 NSCLC
# NCI-H522 lung = test system: NCI-H522 lung
# A549/ATCC NSCLC = test system: A549/ATCC NSCLC
# 786-0 renal = test system: 786-0 renal
# COLO 205 colon = test system: COLO 205 colon
# DU-145 prostate = test system: DU-145 prostate
# K-562 leukemia = test system: K-562 leukemia
# MALME-3M melanoma = test system: MALME-3M melanoma
# MDA-MB-231 breast = test system: MDA-MB-231 breast
# RXF 393 renal = test system: RXF 393 renal
# SF-268 CNS = test system: SF-268 CNS
# SF-295 CNS = test system: SF-295 CNS
# SF-539 CNS = test system: SF-539 CNS
# UACC-257 melanoma = test system: UACC-257 melanoma
# M14 melanoma = test system: M14 melanoma
Structure (SMILES),growth (NCI-H23 lung),growth (NCI-H226 lung),growth (NCI-H322M lung),growth (HOP-62 NSCLC),growth (NCI-H460 lung),growth (HOP-92 NSCLC),growth (NCI-H522 lung),growth (A549/ATCC NSCLC),growth (786-0 renal),growth (COLO 205 colon),growth (DU-145 prostate),growth (K-562 leukemia),growth (MALME-3M melanoma),growth (MDA-MB-231 breast),growth (RXF 393 renal),growth (SF-268 CNS),growth (SF-295 CNS),growth (SF-539 CNS),growth (UACC-257 melanoma),growth (M14 melanoma)
COc1cc(/C=C/C(=O)c2cnn(-c3cc(=O)[nH]c4ccc(Cl)cc34)c2C)cc(OC)c1OC,-55.9% (active),-24.2% (active),7.2% (active),-68.3% (active),-39.1% (active),-11.9% (active),-62.9% (active),-17.1% (active),-43.9% (active),-67.7% (active),-72.8% (active),-12.4% (active),-20.4% (active),-5.1% (active),-84.1% (active),-23.8% (active),-71.5% (active),-69.3% (active),-33.8% (active),-49% (active)
Nc1nn2c(-c3cc4cc(Br)ccc4oc3=O)ccnc2c1N=Nc1ccc(Br)cc1,-7.78% (active),-25% (active),23.7%,-11.9% (active),15%,-5.4% (active),24.6%,39.6%,13.8%,35.8%,36.8%,32.4%,52.1%,-43.8% (active),-31.4% (active),26.9%,-37% (active),-71.4% (active),87.8%,42.4%
O=C(COc1ccc(/C=C2/C(=O)Nc3ccc(Cl)cc32)cc1)Nc1ccc(Br)cc1,-53.6% (active),-48.5% (active),0.856% (active),-72.6% (active),-31.6% (active),-48.4% (active),-35% (active),-66.2% (active),-78.9% (active),2.47% (active),-9.85% (active),2.94% (active),-41.5% (active),-33.7% (active),-65.7% (active),16.7%,-59.7% (active),-84.9% (active),15.1%,-2.56% (active)
OC1CCC(Cn2c(C(F)(F)F)cc3c(Cl)ncnc32)CC1 (stereo not given),-26% (active),64.4%,-13.9% (active),13.3%,-43.6% (active),78.2%,-81.3% (active),94%,92.7%,60.2%,10.5%,-3.95% (active),79.3%,2.76% (active),63.1%,-36.4% (active),75.6%,75.6%,9.12% (active),-44.1% (active)
COc1ccccc1NC(=O)c1ccc(NC(=O)CCl)s1,-66% (active),-34.6% (active),94.1%,41.9%,-16% (active),-0.226% (active),-77.3% (active),-2.86% (active),-93.4% (active),9.16% (active),41.1%,-8.7% (active),-4.74% (active),-58% (active),-56.5% (active),22.3%,31.9%,-14.1% (active),10.6%,-74.7% (active)
CCCCNC(=S)Nc1ccc(OCc2nc3ccc(Cl)cc3[nH]2)cc1,29.3%,58.4%,57%,49.5%,15.6%,-0.247% (active),-57.5% (active),52.7%,31.3%,24.9%,26.3%,11.1%,41.2%,10.5%,-1.67% (active),48.3%,67.6%,28.4%,56.9%,39.1%
COc1ccc(N=Nc2c(N)nn3c(-c4ccc([N+](=O)[O-])cc4)ccnc23)cc1,105%,95.2%,107%,95.3%,105%,94.5%,91.6%,104%,93%,119%,105%,95.1%,93%,98.5%,109%,98.8%,97.5%,99.2%,97.3%,104%
Nc1nnc(CS(=O)(=O)c2ccccc2)s1,107%,121%,94.6%,102%,114%,86.5%,80.8%,102%,108%,117%,113%,98.9%,94.1%,102%,172%,105%,99.2%,101%,97.1%,97.3%
COc1ccc(/C=C/C(=O)c2ccc(S(=O)(=O)NCCNc3nc(N(C)C)nc(N4CCOCC4)n3)cc2)cc1,97.7%,89.6%,91.7%,102%,104%,93.1%,64.7%,91.5%,80.1%,110%,103%,35.9%,97.5%,88.4%,92.1%,84.1%,92.5%,83.7%,96.5%,92.1%
O=C(CSc1nc2c(c(=O)[nH]1)CCCC2)Nc1ccccc1C(=O)O,99.9%,101%,102%,104%,120%,117%,83.8%,103%,103%,124%,110%,95.8%,96.7%,109%,108%,106%,100%,97.9%,109%,108%
O=C(NN1C(=O)/C(=C/C=C/c2ccc([N+](=O)[O-])o2)SC1=S)c1ccc([N+](=O)[O-])cc1,-88.4% (active),-83.3% (active),-100% (active),-100% (active),-48.9% (active),-84.2% (active),-88.7% (active),-93% (active),-80.1% (active),-94.1% (active),-100% (active),4.2% (active),-91.3% (active),-99.7% (active),-88.6% (active),-82.3% (active),-97.5% (active),-100% (active),-82.2% (active),-82.5% (active)
COc1ccc(NC(=O)Nc2nc3ccc([N+](=O)[O-])cc3s2)cc1,-2.33% (active),6.28% (active),13.1%,25.4%,3.86% (active),-5.8% (active),1.25% (active),30.2%,35.3%,67.9%,24.8%,9.59% (active),-1.52% (active),46.1%,-0.305% (active),38.6%,35.6%,7.77% (active),16%,57.6%
CC1=C(C(=O)Nc2ccccc2)C(c2cccc(Cl)c2Cl)n2c(nc3ccccc32)N1 (stereo not given),61.3%,70.5%,60.3%,88.6%,25.7%,40.6%,25.3%,33.2%,53.4%,63.9%,71.1%,26.5%,71.4%,71.4%,34.5%,42.5%,47.1%,71.4%,60.8%,48.8%
CC(C)(C)C(=O)C1CC(C#N)=C2C=Cc3c(ccc4ccccc34)N21 (stereo not given),89.2%,77%,101%,88.3%,97.8%,70.7%,83.9%,81.2%,76.6%,93.6%,102%,85.4%,102%,80.7%,91.8%,83.1%,83.4%,67.4%,84.7%,105%
COc1ccc2ccccc2c1/C=C1\SC(=Nc2ccc(O)cc2)NC1=O,19.3%,-5.11% (active),32.7%,23.8%,11.1%,18.3%,-24% (active),11.5%,17.7%,-22.2% (active),35.2%,7.49% (active),30.1%,15.1%,-1.11% (active),37.9%,10.7%,-21.7% (active),37.8%,6.7% (active)
O=C1c2cccc3c(N4CCN(Cc5ccccc5)CC4)ccc(c23)C(=O)N1c1cccc(-c2nn(-c3ccccc3)cc2-c2nc3ccccc3s2)c1,96%,82%,101%,123%,110%,105%,104%,113%,101%,119%,119%,97.4%,98.5%,105%,99.8%,108%,107%,97%,124%,97.8%
